Reference: PubChem BioAssay (NCATS)
Inconclusive results are not listed. Where a call stands in place of a potency, no number is given. Unmarked numbers belong to inactive results. The source made the active and inactive calls. Calls come from the whole dose curve; as a rule, active = well fitted inhibition curve with a large enough effect; inconclusive = small, poorly fitted or top-dose-only effect; inactive = flat fitted curve, though single readings scatter.

target: Phospholipid hydroperoxide glutathione peroxidase GPX4 (Homo sapiens) (UniProt P36969); assay: Primary qHTS Assay for Inhibitors of Recombinant Selenoprotein Glutathione Peroxidase 4 (GPX4) (AID 1845192); conditions: recombinant GPX4, GR-coupled NADPH fluorescence, 15 min; series mostly up to 50 µM; activity change, negative = inhibition: at the top concentration; note: nearly all actives have a fitted effect of over 65% in size
Sequence (P36969 whole entry, looked up): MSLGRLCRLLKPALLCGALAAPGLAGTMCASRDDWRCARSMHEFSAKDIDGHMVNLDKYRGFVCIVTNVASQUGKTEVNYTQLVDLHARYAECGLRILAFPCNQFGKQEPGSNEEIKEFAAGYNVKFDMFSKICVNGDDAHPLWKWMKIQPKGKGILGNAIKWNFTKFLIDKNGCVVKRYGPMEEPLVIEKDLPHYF
Source text: Assay Provider: Elias S.J. Arner MD PhD.
Department of Medical Biochemistry and Biophysics
Karolinska Institutet, Solna, Stockholm, Sweden
Selenoprotein glutathione peroxidases (GPX), like the ubiquitously expressed GPX1 and the ferroptosis modulator GPX4, enact their antioxidant activities by reducing hydroperoxides using glutathione. […] GPX1 and GPX4 inhibitors have thus shown promise as anti-cancer agents. Existing inhibitors are often promiscuous, or modulate GPX activity only indirectly, so novel direct inhibitors identified through screening against GPX1 and GPX4 could be valuable. Here, we developed optimized glutathione reductase (GR)-coupled GPX assays for the biochemical high-throughput screen (HTS) of almost 12,000 compounds with known mechanisms of action. Initial hits were triaged using a GR counter-screen, assessed for isoform specificity using a separate GPX2 assay, and were assessed for general selenocysteine-targeting activity using a thioredoxin reductase (TXNRD1) assay. With this suite of assays, we identified novel GPX1/GPX2- and GPX4-specific inhibitors and can here present a validated pipeline for future discovery research for selenoprotein-targeting agents.
SEQUENCE No. (e.g., 1, 2, 3, etc.); […] (e.g., Cells, Incubation, Reagent, etc.); VALUE; DESCRIPTION.
1; Reagent 1; 3 uL; 333.33 nM GPx4 enzyme or no enzyme control in 1536-well, black, solid Greiner assay plate.
2; Compound; 25 nL; Kalypsis pin tool (Wako USA) equipped with a 1536-well pin head.
3; Incubation; 30 min; room temperature.
4; Reagent 2; 1 uL; 500 nM GR, 5 mM GSH, 2.5 mM NADPH solution
5; Reagent 3; 1 uL; 2.5 mM CHP in 50% EtOH.
6; Detection; Fluorescence; ViewLux microplate reader, excitation 340 nm and emission 450 nm.
7; Incubation; 15 min; room temperature.
8; Detection; Fluorescence; ViewLux microplate reader, excitation 340 nm and emission 450 nm.
NOTES (numbers refer to Sequence numbers above)
1. 3 µL of 333.33 nM GPX4 and 0.016% BSA in assay buffer (50 mM Tris-HCl, 2 mM EDTA (pH 7.5), 150 mM NaCl) was added to columns 3-48 of 1536-well plates using a BioRAPTR Flying Reagent Dispenser (Let's Go Robotics (LGR), Carlsbad, CA). A no-enzyme control (0.01% BSA in TES assay buffer) was added to columns 1-2.
2. 25 nL, library and DMSO controls were added to each well with a pin tool (Kalypsys).
3. The assay plates were incubated for 30 minutes at room temperature.
4. 1 µL of master mix (500 nM glutathione reductase (GR), 5 mM reduced glutathione (GSH), 2.5 mM NADPH in assay buffer) was added.
5. 1 µL of cumene hydroperoxide (CHP) ([2.5 mM] in 50% EtOH) was then added within 5 minutes to initiate the reaction. Final concentrations were: 200 nM GPX4, 1 mM GSH, 0.5 mM CHP, 0.5 mM NADPH, 100 nM GR, 0.01% BSA.
6. Initial fluorescence readout (t=0) at 340/450 nm was measured using a ViewLux multimodal detector (PerkinElmer, Waltham, MA).
8. Endpoint fluorescence readout (t=15) at 340/450 nm was measured 15 min after room temperature incubation.
Potency is the fitted concentration of half-maximal effect.

| SMILES | outcome | Potency | activity change, negative = inhibition [%] |
| --- | --- | --- | --- |
| Oc1ccccc1-c1ccccc1 | inactive | – | – |
| Cc1ccc(S(=O)(=O)N[C@@H](CCCCN)C(=O)CCl)cc1 | inactive | – | – |
| Clc1ccc(CCC(Cn2ccnc2)Sc2c(Cl)cccc2Cl)cc1 (stereo not given) | – | inactive | – |
| CNC(=O)N1N=C(c2ccc(N)cc2)c2cc3c(cc2CC1C)OCO3 (stereo not given) | – | – | 1.13 |
| N#CC(C#N)=Cc1ccc(O)c(O)c1 | inactive | – | – |
| CC[C@@H](CO)NC(=O)[C@@H]1C=C2c3cccc4[nH]cc(c34)C[C@H]2N(C)C1 | – | inactive | – |
| CCC(C(N)=O)N1CCCC1=O (stereo not given) | inactive | – | – |
| NCC(CC(=O)O)c1ccc(Cl)cc1 (stereo not given) | – | inactive | – |
| CCCN1CCC[C@@H]2Cc3nc(N)ncc3C[C@H]21 | inactive | – | – |
| CCC1(C2=NCCN2)Cc2ccccc2O1 (stereo not given) | – | – | -2.82 |
| O=C1NCN(c2ccccc2)C12CCN(CC1COc3ccccc3O1)CC2 (stereo not given) | – | – | -7.96 |
| O=[N+]([O-])c1cc([As](=O)(O)O)ccc1O | – | – | -7.21 |
| C=CCN1CC[C@]23c4c5ccc(O)c4O[C@H]2C(=O)CC[C@@]3(O)[C@H]1C5 | inactive | – | – |
| Oc1cccc2cccnc12 | – | inactive | – |
| Cc1cccc(C)c1NC1=NCCCS1 | – | inactive | – |
| O=C(O)C(=O)c1cn(Cc2ccccc2)c2ccc(-c3ccc(OC(F)(F)F)cc3)cc12 | – | 9.04 µM (active) | – |
| CN1C[C@H](CNC(=O)OCc2ccccc2)C[C@@H]2c3cccc4c3c(cn4C)C[C@H]21 | – | – | -9.27 |
| COc1ccc(C(CN(C)C)C2(O)CCCCC2)cc1 (stereo not given) | – | inactive | – |
| C[C@@H]1O[C@@H](O[C@H]2C[C@@H](O)[C@]3(CO)[C@H]4[C@H](O)C[C@]5(C)[C@@H](C6=CC(=O)OC6)CC[C@]5(O)[C@@H]4CC[C@]3(O)C2)[C@H](O)[C@H](O)[C@H]1O | – | inactive | – |
| COC1(CS(=O)c2ccccc2)CCN(CCc2c[nH]c3ccc(F)cc23)CC1 (stereo not given) | – | – | -5.87 |

| SMILES | outcome | Potency | activity change, negative = inhibition [%] |
| --- | --- | --- | --- |
| CNCC(O)c1ccc(O)cc1 (stereo not given) | – | inactive | – |
| CC(C)=CCOc1c2occc2cc2ccc(=O)oc12 | – | – | -13.5 |
| N[C@@H]1C[C@H]1c1ccccc1 | – | inactive | – |
| COc1ccc(Cc2nccc3cc(OC)c(OC)cc23)cc1OC | – | inactive | – |
| CC(C)CC(N(C)C)C1(c2ccc(Cl)cc2)CCC1 (stereo not given) | – | – | -24.3 |
| c1ccc(C2CC2)c(OCC2=NCCN2)c1 | – | – | -3.38 |
| CC(O)(CS(=O)(=O)c1ccc(F)cc1)C(=O)Nc1ccc(C#N)c(C(F)(F)F)c1 (stereo not given) | – | inactive | – |
| Cc1cc(SCc2sc(-c3ccc(C(F)(F)F)c(F)c3)nc2C)ccc1OCC(=O)O | – | – | -11.7 |
| C=C(C)[C@H]1Cc2c(ccc3c2O[C@@H]2COc4cc(OC)c(OC)cc4[C@@H]2C3=O)O1 | – | inactive | – |
| O=c1[nH]c2ccccc2n1CCCN1CCC(n2c(=O)[nH]c3cc(Cl)ccc32)CC1 | – | inactive | – |
| CN1CCN(C(=O)O[C@H]2c3nccnc3C(=O)N2c2ccc(Cl)cn2)CC1 | inactive | – | – |
| C=C1C[C@@H]2[C@H](CC[C@]3(C)C(=O)CC[C@@H]23)[C@@]2(C)C=CC(=O)C=C12 | – | inactive | – |
| CC(=O)Nc1cc([As](=O)(O)O)ccc1O | inactive | – | – |
| Oc1cc(Cl)ccc1Oc1ccc(Cl)cc1Cl | – | – | -19.3 |
| C[C@]12CC[C@H]3[C@@H](CCC4=CC(=O)CC[C@@H]43)[C@@H]1CC[C@@H]2OC(=O)CCc1ccccc1 | – | – | -10.6 |
| CC(C)NCC(O)c1ccccc1Cl (stereo not given) | – | – | -4.22 |
| CC(C)=CC1C(C(=O)OCc2cccc(Oc3ccccc3)c2)C1(C)C (stereo not given) | inactive | – | – |
| CN(C)CCN(C)CCc1ccc(Cl)c(Cl)c1 | inactive | – | – |
| Clc1ccc(COC(Cn2ccnc2)c2ccc(Cl)cc2Cl)cc1 (stereo not given) | – | inactive | – |
| CCCC1CCCCN1 (stereo not given) | – | – | 1.58 |
